# Assay results published in ChEMBL document CHEMBL3988442, “University of Dundee, Small-Polar-MMV Screening Library” (2021).
# The campaign covered roughly 48,000 compounds. About 13,000 (27%) showed an effect of 50% or more. This is one part of the list.
# Test system: Wolbachia pipientis
# Test: Anti-Wolbachia Cell-Based Screen
# Assay type: functional
# Set-up: scale not given: in the data most compounds retested in dose-response had high values
# Conditions: 5 µM
row,SMILES,Percent Effect [%]
1,CCS(=O)(=O)N1CCOC2(CCCN(c3ccc(C)nn3)C2)C1.O=C(O)C(F)(F)F (stereo unspecified),0.7716
2,CCCC1C=CCN1C(=O)c1cc(COc2ccccc2)[nH]n1 (stereo unspecified),130
3,Cc1noc(C)c1CN1CC2(CCN(C(=O)c3c[nH]cn3)C2)CC1=O (stereo unspecified),-8.686
4,O=C(NCCn1ccnc1)c1cccc(F)c1,6.195
5,CC(=O)N1CC=C(n2c(=O)[nH]c3ccccc32)CC1,120.7
6,CC(C)CCCNC(=O)Nc1ccc(Cl)c(C(N)=O)c1,118.7
7,COc1cccc(CN2CCCC2c2cncc(Nc3nncs3)n2)c1 (stereo unspecified),147.7
8,CCc1noc(C)c1-c1nc(Cc2cccs2)nn1C1CCN(C)CC1,-27.77
9,O=C(c1ccc2c(c1)COC2)N1CCC(Nc2cccnn2)CC1,2.056
10,Cc1ccc(-c2[nH]c3ccccc3c2C(=O)O)c(C)c1,112.6
11,CCc1ccccc1OCCN(C)C(=O)CN1CCCC1,-0.4334
12,O=c1[nH]c2nc(NCC3CCCO3)ncc2c(=O)n1-c1cccc(F)c1 (stereo unspecified),-6.626
13,CCS(=O)(=O)N1CCC2(CC1)COC(COc1cccnc1)C2.O=C(O)C(F)(F)F (stereo unspecified),0.5823
14,COc1cccc(C(=O)N2CCCC2c2ncc3c(n2)CCN(C)C3)c1 (stereo unspecified),114.1
15,CCC(C)(NCC(=O)NC(C)C)c1nccs1 (stereo unspecified),-10.98
16,COc1ccc(-n2ccc(CNCc3cccc(OC)c3)n2)cc1,-0.2636
17,CC(C)c1nc(CN2CCN(CC3CCCO3)CC2)cs1 (stereo unspecified),2.342
18,Cc1cnn(C2CCCN(C(=O)CCCc3ccccn3)C2)c1 (stereo unspecified),102.3
19,c1cnn(CC2CN(c3ncnc4c3CCC4)CCO2)c1 (stereo unspecified),-17.69
20,COCCN1CCN(CC(=O)N(C)Cc2ccsc2)CC1C (stereo unspecified),9.964
21,CCOc1ccc(CC(CNC(=O)c2ccoc2)C(N)=O)cc1 (stereo unspecified),0.9555
22,Cc1cccc(C(=O)N2CCCN(Cc3cnn(C)c3)CC2)n1,-11.33
23,Cc1cnn(CC2CCCN2C(=O)c2ccc(OC(C)C)nc2)c1 (stereo unspecified),-7.33
24,CN(C)[C@@H]1CO[C@H](CNC(=O)c2cccs2)[C@H]1O,5.998
25,CCNC(=O)CN(CC)C(=O)c1csc(Cc2ccccc2F)n1,97.94
26,Cc1ccnn1C(C)C(=O)Nc1cc(-c2ccncc2)[nH]n1 (stereo unspecified),16.43

row,SMILES,Percent Effect [%]
1,O=C(Cc1ccsc1)N1CCCCC1c1ccn2ccnc2n1 (stereo unspecified),73.59
2,O=C(C1=CC2(CCN(CCO)CC2)c2ccccc21)N1CCCC1.O=C(O)C(F)(F)F,-8.81
3,CCOC(=O)CCNC(=O)N1CCOC(Cc2cccc(OC)c2)C1 (stereo unspecified),-8.536
4,O=C1CC[C@H]2CN(Cc3ccc(Cl)s3)CC[C@H]2N1CCc1c[nH]cn1,-29.01
5,CN(Cc1ccc(Cl)s1)C(=O)NCc1nnc2n1CCC2,3.09
6,COCCN(C)CC(=O)N1C[C@@H](C)[C@](O)(C(C)C)C1,89.33
7,Cc1cc(C(C)NC(=O)c2ccc(O)nc2)c(C)o1 (stereo unspecified),2.609
8,Cc1cc(C(=O)Nc2ccc(OC3CCOCC3)c(C)c2)[nH]n1,-9.28
9,Cn1cc(-c2cnc(N3CCOCC3)nc2)cc1C(=O)O,-1.361
10,COc1ccccc1CN(Cc1cccc(C)c1)C(=O)[C@@H](N)CC(=O)O,3.134
11,Cc1ccc(C(=O)NS(C)(=O)=O)cc1S(C)(=O)=O,-7.611
12,COC(=O)c1ccc(CNC(=O)Cc2csc(C(C)=O)c2)cc1,12.04
13,CCn1nc(C)c(CNC(=O)NCC(C)(O)c2ccccc2)c1C (stereo unspecified),3.084
14,Cc1noc(C2CCC3(CCN(C(=O)c4ccncn4)CC3)O2)n1 (stereo unspecified),97.14
15,O=C(NCc1cccnc1)NCC(O)c1cccc(C(F)(F)F)c1 (stereo unspecified),-14.42
16,Cc1nc(CN(C)C2CCN(Cc3ccc(C(N)=O)cc3)C2)no1 (stereo unspecified),137.1
17,CS(=O)(=O)c1ccc(NCc2ccc(F)cc2)cn1,-13.54
18,CC(=O)Nc1ccc(OCc2noc(C(=O)N3CCCC3)n2)cc1,120.5
19,O=C(C1=CCCC1)N1C[C@@H]2COC[C@]2(COCC2CC2)C1,119
20,COc1c(C2CCCN2C(=O)c2cccc(C)n2)c(C)nn1C (stereo unspecified),93.53
21,COCCNc1ccccc1CNC(=O)NCc1cnc(C)s1,-0.4507
22,O=C(CC1CC1)NC[C@]12COC[C@H]1CN(c1ncccn1)C2.O=C(O)C(F)(F)F,-5.322
23,CSc1ccc(-n2ccnc2-c2cc3n(n2)CCNC3)cc1,-5.547
24,CN(C)C(=O)C1CCN(Cn2nc(-c3ccc(F)cc3)oc2=O)CC1,103.8
25,Cc1noc(C(C)N2CCN(c3ncnc4ccccc34)CC2)n1 (stereo unspecified),-16.31
